Screens from PubChem BioAssay.
MEKK2wt PB1 HTS – modulators of MEK5 binding to wildtype MEKK2, primary screen, biochemical, multiplex bead flow cytometry, Alexa488-MEK5. Mitogen-activated protein kinase kinase kinase 2 (Homo sapiens), Q9Y2U5. binding response (% of control), % at 10 µM. 1.1% of 290,000 active. Alexa488-MEK5 binding to MEKK2 WT; actives lie on both sides; in the data active = binding response below about 67% or above about 130%
CHT block – inhibitors of human choline transporter CHT; CHT-expressing cells, membrane potential dye, choline response; active compounds read low; 0.86% of 310,000 active; B-score at 10 µM;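 active = B-score over 3 SD under the library average, and starting fluorescence ratio not unusually high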;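 also: choline stimulus applied at its EC90 after an EC20 pre-addition; B-score computed on integrated fluorescence ratio after choline addition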
Target sequence (Q9GZV3 whole entry, looked up): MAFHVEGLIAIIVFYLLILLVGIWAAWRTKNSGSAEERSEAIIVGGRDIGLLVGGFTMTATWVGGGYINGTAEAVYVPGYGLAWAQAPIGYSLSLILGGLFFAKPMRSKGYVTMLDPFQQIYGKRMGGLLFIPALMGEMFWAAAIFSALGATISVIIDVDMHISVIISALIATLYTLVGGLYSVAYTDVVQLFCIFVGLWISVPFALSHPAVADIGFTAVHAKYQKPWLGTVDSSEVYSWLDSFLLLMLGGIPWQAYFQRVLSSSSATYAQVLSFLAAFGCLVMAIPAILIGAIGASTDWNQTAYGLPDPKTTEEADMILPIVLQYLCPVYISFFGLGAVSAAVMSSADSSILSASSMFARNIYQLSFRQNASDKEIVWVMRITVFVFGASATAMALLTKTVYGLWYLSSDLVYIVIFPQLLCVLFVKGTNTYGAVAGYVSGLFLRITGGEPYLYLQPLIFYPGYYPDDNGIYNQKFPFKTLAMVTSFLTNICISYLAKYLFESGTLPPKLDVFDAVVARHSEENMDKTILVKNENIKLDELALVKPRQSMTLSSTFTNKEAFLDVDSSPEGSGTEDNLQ
Mot1-301 SUMO – yeast Mot1-301 growth rescue at high temperature, primary screen, SUMOylation pathway inhibitor project, S. cerevisiae, ATP luminescence, 38.5C; S. cerevisiae Mot1-301 growth rescue; percent above DMSO median, 100 means doubled; growth rescue, % at 18.8 µM; 1% of 320,000 active;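 active = every valid replicate shows activation above 250% relative to neutral control wells; inactive = the rest, any valid replicate at or below 250%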;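 also: OY570 slx delta 5 strain wells were the positive control but not used for scaling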
MEKK2 mut-MEK5 – MEK5 binding signal on mutant MEKK2 PB1, primary screen, biochemical, multiplex bead flow cytometry, Alexa488-MEK5. Alexa488-MEK5 binding to MEKK2 mutant. percent response, % at 10 µM. 0.35% of 290,000 active. AID 1530, 2009; in the data active = percent response above about 24%, passing the limit was not always enough
MEKK3 PB1 HTS – modulators of MEKK3-MEK5 PB1 binding, primary screen, biochemical, wildtype MEKK3, multiplex bead flow cytometry, Alexa488-MEK5. Mitogen-activated protein kinase kinase kinase 3 (Homo sapiens), Q99759. bead-based flow cytometry, Alexa488-MEK5 binding to MEKK3; actives lie on both sides; 0 = blocked by unlabeled MEK5, 100 = vehicle. binding response (% of control), % at 10 µM. 1.4% of 290,000 active. AID 1529, 2009;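 active = binding response more than 3 SD above or below the average of its plate-row segment, actives on both sides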;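 also: Alexa488 bead fluorescence after subtracting the streptavidin-only scavenger bead signal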
CHT allo act – CHT positive allosteric modulators, primary screen, cell-based, membrane potential dye, choline EC20 | High affinity choline transporter 1 (Homo sapiens), Q9GZV3 | CHT-expressing cells; active compounds read high; LV-AA mutant CHT in HEK293 cells | B-score at 10 µM | 0.49% of 310,000 active | AID 488977, 2010;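 active = initial fluorescence not abnormally high and integrated response B-score, plate-corrected, over 3 SD above library mean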
MEKK2wt confirm – modulators of MEK5 binding to wildtype MEKK2, confirmation, biochemical, single concentration, multiplex bead flow cytometry; shares compounds with MEKK3 PB1 HTS; Alexa488-MEK5 binding to MEKK2 WT; actives lie on both sides; binding response (% of control), % at 10 µM; 2.4% of 5,900 active; in the data active = binding response below about 16% or above about 210%; inactive = in between
MEKK2mut-MEK5 – mutant MEKK2 PB1-MEK5 binding signal retest – biochemical, single concentration, multiplex bead flow cytometry, confirmation. percent response, % at 10 µM. Alexa488-MEK5 binding to MEKK2 mutant. shares compounds with MEKK3 PB1 HTS. 2% of 5,900 active; in the data active = percent response mostly above about 71%, no sharp cut-off; inactive = mostly below about 38%;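 also: higher means compound restores mutant binding toward wildtype level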
MEKK3 confirm – MEKK3 wild-type PB1 binding to MEK5, inhibitors, confirmation, biochemical, bead multiplex flow cytometry, single concentration, wildtype. shares compounds with MEKK3 PB1 HTS. Alexa488-MEK5 binding to MEKK3; active compounds read low. binding response (% of control), % at 10 µM. 1.8% of 5,900 active. AID 1894, 2009;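 active = binding response below 72% of control, or above a set upper limit, though filed actives all read lower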;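 also: 100% = DMSO only wells and 0% = binding blocked by excess unlabeled MEK5; lower values mean stronger disruption of MEK5 binding to MEKK3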
* marks the source's active call; other numbers are inactive results; i = inactive; . = no result given; [ ] = another dose, or the depositor's remark. Compounds with a hit are over-represented: about 4.1% of the library has one in this group of screens.

SMILES | MEKK2wt PB1 HTS | CHT block | Mot1-301 SUMO | MEKK2 mut-MEK5 | MEKK3 PB1 HTS | CHT allo act | MEKK2wt confirm | MEKK2mut-MEK5 | MEKK3 confirm
O=C1CCCCCN1CP(=O)(O)CCc1ccccc1 | 99 | i | -11 | -4 | 98 | i | . | . | .
CCOC(=O)C1CCN(CC(O)COc2ccc(C(C)(C)CC)cc2)CC1 (stereo not drawn) | 0.0*[inhibitor] | i | 63 | -21 | 2.0*[inhibitor] | i | 124 | 13 | 110
O=c1cc(NS(=O)(=O)c2ccccc2)nc(SCc2ccc(Cl)cc2)[nH]1 | 105 | i | -13 | 1 | 129* | i | 98 | -9 | 99
CCCn1c(C(=O)OC)cc2c1ccn2-c1ccc(F)cc1 | 118 | i | 9 | 7 | 111 | i | . | . | .
CC1CCCN(CCOc2ccc3ccccc3c2Br)C1 (stereo not drawn) | 157* | i | 32 | 37 | 102 | i | 131 | 17 | 102
CCCCCCCCCn1ccc(=N)cc1 | 140* | i | -14 | 31 | 131* | i | 112 | 6 | 104
CCOC(=O)C1(CCOc2ccccc2)CCN(Cc2cc(OC)c3c(c2)OCO3)CC1 | 145* | i | . | 41 | 104 | i | 126 | 17 | 108
O=C(CC1N=C2c3ccccc3N=C(SCc3ccc(F)cc3)N2C1=O)NCc1ccco1 (stereo not drawn) | 2.0*[inhibitor] | i | 5 | -16 | 2.0*[inhibitor] | i | 100 | 0 | 105
CN(C)S(=O)(=O)c1cccc(NC(=S)Nc2ccc(Cl)cc2Cl)c1 | 106 | i | -24 | 1 | 105 | i | . | . | .
Cc1cc(=O)n2[nH]c(SCc3ccccc3Cl)nc2n1 | 110 | i | 0 | 7 | 109 | i | . | . | .
CCOC(=O)C(C(=O)OCC)c1cc(Br)c2noc3c2c1C(=O)c1ccccc1-3 | 39*[inhibitor] | i | 1 | -14 | 64*[inhibitor] | i | 44 | -25 | 68*
Cc1cc(C)n2c(Nc3ccc4c(c3)OCCO4)c(-c3ccco3)nc2n1 | 101 | . | . | 1 | 103 | . | . | . | .
CCCc1n[nH]c(=S)n1Cc1ccco1 | 110 | i | 13 | 12 | 103 | i | . | . | .
O=C(CCCc1c[nH]c2ccccc12)NCc1ccccc1C(F)(F)F | 107 | i | 29 | 4 | 102 | i | . | . | .
Cc1ccc(S(=O)(=O)N(CC(=O)N=Nc2c(O)[nH]c3ccccc23)c2cccc(C)c2)cc1 | 102 | i | -19 | 0 | 150* | i | 95 | -6 | 102
CC(=O)Nc1ccc(OCC(O)Cn2c3ccccc3c3ccccc32)cc1 (stereo not drawn) | 120 | i | -6 | 2 | 176* | i | -6.0*[inhibitor] | -3 | 84
CC(C)(C)C(=O)Cn1nc(Cl)nc1Cl | 124 | i | 30 | 2 | 132* | i | 101 | -6 | 98
O=S(=O)(c1cccc2nsnc12)N1CCN(c2ccc(F)cc2)CC1 | 74 | i | 14 | -10 | 72*[inhibitor] | i | 97 | 1 | 100
